Source: PubChem BioAssay AID588676 (Johns Hopkins Ion Channel Center, 2011)
In all, about 310,000 compounds went through this assay and about 3,900 (1.3%) were called active.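 Rule for the calls: active = calcium-response B-score plate-corrected more than 3 library SD below zero, starting fluorescence within 5 deviations, no agonist response on first addition; inactive = the rest.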 This excerpt belongs to a sample that is enriched for actives.

target: Mas-related G-protein coupled receptor member X1 (Homo sapiens) (UniProt Q96LB2); assay: blockade of BAM8-22-evoked MrgX1 calcium response – HEK293 cells, Fluo-4 calcium flux, primary screen (AID 588676); conditions: Fluo-4, BAM8-22 antagonism, at 10 µM; stronger effect = lower value;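 for B-score: peak minus trough fluorescence over baseline after final BAM8-22 challenge near maximal dose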
Sequence (Q96LB2 whole entry, looked up): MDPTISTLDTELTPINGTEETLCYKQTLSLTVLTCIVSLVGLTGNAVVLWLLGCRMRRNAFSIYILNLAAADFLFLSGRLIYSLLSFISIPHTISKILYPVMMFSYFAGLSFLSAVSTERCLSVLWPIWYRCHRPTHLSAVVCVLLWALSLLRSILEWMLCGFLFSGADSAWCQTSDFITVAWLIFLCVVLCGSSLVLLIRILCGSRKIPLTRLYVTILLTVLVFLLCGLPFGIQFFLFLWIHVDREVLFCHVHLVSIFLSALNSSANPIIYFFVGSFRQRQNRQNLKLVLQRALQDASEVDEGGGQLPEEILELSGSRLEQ

**Q.** Which B-score does the source give for `Cc1cccc(N2C(=O)c3ccc(C(=O)Nc4cccc(C(=O)O)c4)cc3C2=O)c1` here?
**A.** inactive

**Q.** `COc1cccc(CNC(=O)C2CCN(S(=O)(=O)c3cccc4cccnc34)CC2)c1` was tested. Which B-score did it give?
**A.** -4.66 (active)

**Q.** With `CCOc1ccc(NC(=S)N2CCC(NC(=O)c3ccccc3)CC2)cc1` as the compound, how does the B-score read?
**A.** inactive

**Q.** How did the B-score turn out when `O=C(CSc1c2c(nc3ccc(Cl)cc13)CCCC2)NCc1ccco1` was run?
**A.** -6.85 (active)

**Q.** `COc1ccccc1NC(=S)N1CCC(NC(=O)C23CC4CC(CC(C4)C2)C3)CC1` was tested. Which B-score did it give?
**A.** inactive

**Q.** Which B-score does the source give for `O=c1c2c(nc3cc(-c4cccc(Cl)c4)[nH]n13)CCCC2` here?
**A.** inactive

**Q.** For `Cc1ccccc1NC(=O)CCOc1ccccc1`, which B-score is on record?
**A.** inactive

**Q.** How did the B-score turn out when `O=C(c1ccccc1)N1CCN(c2ccc([N+](=O)[O-])c(NCc3ccco3)c2)CC1` was run?
**A.** inactive

**Q.** Which B-score does the source give for `Cc1c(C(=O)NCC(c2ccco2)N2CCCC2)oc2ccc(Cl)cc12` (stereo unspecified) here?
**A.** inactive

**Q.** Which B-score does the source give for `OC(COc1ccc2ccccc2c1)Cn1cncn1` (stereo unspecified) here?
**A.** inactive

**Q.** How did the B-score turn out when `COC(=O)C1=C(C(=O)OC)C2(OC1c1ccc(Br)cc1)C(=O)c1ccccc1C2=O` (stereo unspecified) was run?
**A.** inactive

**Q.** For `C#CCOCCOCCOCCNc1nc(N2CCN(C(=O)C(Cc3ccc(O)cc3)n3cc(C(N)CC(C)C)nn3)CC2)nc(N2CCN(C(=O)C(Cc3ccc(O)cc3)n3cc(C(N)C(C)CC)nn3)CC2)n1` (stereo unspecified), which B-score is on record?
**A.** inactive

**Q.** How did the B-score turn out when `S=C(NCc1ccco1)Nc1ccc2c(c1)OCCO2` was run?
**A.** inactive

**Q.** Which B-score does the source give for `COc1cc(CN2CCNC(=O)C2CC(=O)NCCc2ncccc2C)cc(OC)c1` (stereo unspecified) here?
**A.** inactive

**Q.** For `Cc1c(C=O)c2ccccn2c1C(=O)c1ccncc1`, which B-score is on record?
**A.** inactive

**Q.** How did the B-score turn out when `O=C(NCCc1ccc(Cl)cc1)C1CC(=O)N(C2CCCCC2)C1` (stereo unspecified) was run?
**A.** inactive

**Q.** For `CCCC(=O)N1CCC(CCC(=O)NC2CC2)CC1`, which B-score is on record?
**A.** inactive

**Q.** For `COc1ccc(C(C)NC(=S)NC2CCCCC2)cc1OC` (stereo unspecified), which B-score is on record?
**A.** inactive

**Q.** Which B-score does the source give for `Cc1cccc(-n2c(Cc3cc(=O)[nH]c(=O)[nH]3)nnc2SC(C)C)c1` here?
**A.** -6.63 (active)

**Q.** How did the B-score turn out when `CCSc1sc(CC)cc1C=O` was run?
**A.** inactive

**Q.** How did the B-score turn out when `Cc1cc(C)cc(NC(=S)NCCc2c[nH]c3ccccc23)c1` was run?
**A.** -5.78 (active)

**Q.** `CC(=O)c1cnn(-c2cc(Oc3ccc(F)cc3)ncn2)c1C` was tested. Which B-score did it give?
**A.** inactive

**Q.** For `O=C(CSc1nnc2n1CCCN2)c1ccccc1`, which B-score is on record?
**A.** inactive

**Q.** For `Cc1cccc(NC(=O)c2nc(S(=O)(=O)Cc3ccccc3)ncc2Cl)c1`, which B-score is on record?
**A.** inactive

**Q.** With `CCOC(=O)C1CCN(C(=O)CN2C(=O)c3cccnc3Oc3ccc(C)cc32)CC1` as the compound, how does the B-score read?
**A.** inactive

**Q.** With `O=C(Nc1ccc(Cl)cc1)C1c2cccc[n+]2CC(=O)N1Cc1ccc2c(c1)OCO2` (stereo unspecified) as the compound, how does the B-score read?
**A.** -6.48 (active)

**Q.** How did the B-score turn out when `COc1cc(C)c(Cl)cc1S(=O)(=O)n1ccnc1` was run?
**A.** inactive

**Q.** For `CC1=NN(c2ccccc2)C(=O)C1C(=O)c1ccc([N+](=O)[O-])cc1` (stereo unspecified), which B-score is on record?
**A.** -4.73 (active)

**Q.** `CCCOC(=O)c1c(NC(=O)c2cnn3c2NC(c2ccccc2)CC3C(F)(F)F)sc2c1CCCC2` (stereo unspecified) was tested. Which B-score did it give?
**A.** inactive

**Q.** `COc1ccc(C(=O)NCc2nnc(SCCOc3ccccc3)n2C)cc1` was tested. Which B-score did it give?
**A.** -8.04 (active)

**Q.** With `Cc1ccc([C@@H]2CC=C(C(=O)O)[C@H](c3cccc(Cl)c3)N2S(=O)(=O)c2ccc(C)cc2)cc1` as the compound, how does the B-score read?
**A.** inactive

**Q.** Which B-score does the source give for `CCc1[nH]nc(C(=O)N2CCCC(CO)(Cc3ccc(F)cc3F)C2)c1C` (stereo unspecified) here?
**A.** inactive

**Q.** For `CCCCCC1CCC(c2nnc(SCC(C)=O)o2)CC1` (stereo unspecified), which B-score is on record?
**A.** inactive

**Q.** For `COc1ccccc1OCc1nnc(SCC(N)=O)n1-c1ccccc1`, which B-score is on record?
**A.** inactive

**Q.** With `CCCCCCCCCCCCN1C(=O)CSC1c1cccnc1` (stereo unspecified) as the compound, how does the B-score read?
**A.** inactive

**Q.** Which B-score does the source give for `COc1ccccc1OCCNc1cc(N2CCOCC2)ccc1[N+](=O)[O-]` here?
**A.** inactive

**Q.** For `Nc1cccc(S(=O)(=O)Nc2ccc(SC(F)F)cc2)c1`, which B-score is on record?
**A.** inactive

**Q.** For `COc1ccc(-n2c(SCC(=O)NCc3ccco3)nnc2-c2c[nH]c3ccccc23)cc1`, which B-score is on record?
**A.** -6.52 (active)

**Q.** `Cc1cccc2c1-c1sc(C(=O)NCCCN3CCc4ccccc4C3)cc1CO2` was tested. Which B-score did it give?
**A.** inactive

**Q.** Which B-score does the source give for `CC(=O)c1cccc(NC(=S)N2CCCC2)c1` here?
**A.** inactive

**Q.** How did the B-score turn out when `CCOc1ccc(S(=O)(=O)NCCC(=O)N2CCCCCCC2)cc1` was run?
**A.** inactive

**Q.** How did the B-score turn out when `CC(=O)N(C1=C(Cl)C(=O)c2ccccc2C1=O)c1ccc(C(=O)O)cc1` was run?
**A.** -18.7 (active)

**Q.** With `CC(=O)c1cc(-c2ccccc2)n(CCC(=O)NC2CCCCCC2)c1C` as the compound, how does the B-score read?
**A.** inactive

**Q.** For `CCC(C(=O)NC1CCCCC1)N(C(=O)c1snc(C(N)=O)c1N)c1ccc(OC)cc1OC` (stereo unspecified), which B-score is on record?
**A.** inactive

**Q.** How did the B-score turn out when `O=C(CCn1ccc([N+](=O)[O-])n1)Nc1nccs1` was run?
**A.** -5.19 (active)

**Q.** `O=[N+]([O-])c1ccc(Oc2ccc(F)cc2Br)c2ccncc12` was tested. Which B-score did it give?
**A.** inactive

**Q.** How did the B-score turn out when `COc1ccc(COC(=O)c2ccc(Cl)c(S(=O)(=O)N3CCOCC3)c2)cc1F` was run?
**A.** inactive

**Q.** With `CCOC(=O)c1c(S(=O)(=O)Nc2cccc(Cl)c2)c(C)n(C)c1C` as the compound, how does the B-score read?
**A.** inactive

**Q.** How did the B-score turn out when `O=C(c1ccc(Cl)cc1)N1N=C(c2ccccn2)CC1(O)C(F)(F)F` (stereo unspecified) was run?
**A.** inactive

**Q.** For `O=C(CSc1nnnn1-c1ccccc1)NCc1ccco1`, which B-score is on record?
**A.** inactive

**Q.** For `COc1ccc(/C(O)=C2\C(=O)C(=O)N(Cc3ccco3)C2c2ccc(OC)cc2OC)cc1` (stereo unspecified), which B-score is on record?
**A.** inactive

**Q.** Which B-score does the source give for `O=c1c2cc(Br)ccc2nc(-c2cccc(Cl)c2)n1O` here?
**A.** inactive

**Q.** With `CCN(C(=O)CSc1nc2ccccc2n1CC)C1CCS(=O)(=O)C1` (stereo unspecified) as the compound, how does the B-score read?
**A.** inactive

**Q.** Which B-score does the source give for `CN(C)c1ccc(C(CC(=O)O)C(=O)O)cc1` (stereo unspecified) here?
**A.** inactive

**Q.** `N#CCC(=O)NC(=O)NCC1CC1` was tested. Which B-score did it give?
**A.** inactive

**Q.** Which B-score does the source give for `Cc1cc(OCCCCOc2ccc(C#N)cc2)ccc1[N+](=O)[O-]` here?
**A.** inactive

**Q.** Which B-score does the source give for `O=C1CCc2cc(S(=O)(=O)Nc3ccc(C(F)(F)F)cc3)cc3c2N1CC3` here?
**A.** inactive

**Q.** `Cc1cc(C)cc(NC(=O)C2CCN(c3nc(C)cc(C)n3)CC2)c1` was tested. Which B-score did it give?
**A.** inactive

**Q.** With `Cc1cc(Br)ccc1NC(=O)c1sc2ncn(CC(=O)N3CCN(c4ccccn4)CC3)c(=O)c2c1C` as the compound, how does the B-score read?
**A.** inactive

**Q.** Which B-score does the source give for `CNC(=O)c1csc(-c2ccccc2)n1` here?
**A.** inactive

**Q.** `CCOC(=O)c1sc(NC(=O)CSc2nnc(-c3ccco3)o2)c(C(=O)OCC)c1C` was tested. Which B-score did it give?
**A.** inactive

**Q.** How did the B-score turn out when `COC(=O)c1c(NC(=O)COc2ccc(Cl)cc2Cl)sc2c1CC(C)(C)NC2(C)C` was run?
**A.** inactive

**Q.** For `COc1ccc(N2CCN(CCCNC(=O)C3CCN(S(=O)(=O)N4CCOCC4)CC3)CC2)cc1`, which B-score is on record?
**A.** inactive

**Q.** For `Cc1ccc(S(=O)(=O)NCCSc2ccccc2)cc1[N+](=O)[O-]`, which B-score is on record?
**A.** inactive

**Q.** Which B-score does the source give for `COc1cccc2cc(/C(C)=N/NC(=O)c3ccco3)oc12` here?
**A.** inactive

**Q.** For `S=C(NCc1ccc(Cl)cc1)NC12CC3CC(CC(C3)C1)C2`, which B-score is on record?
**A.** -5.44 (active)

**Q.** `CCOC(=O)Nc1ccc2c(c1)N(C(=O)CCCl)c1ccccc1[S@]2=O` was tested. Which B-score did it give?
**A.** inactive

**Q.** With `Cc1nn(Cc2ccccc2)c2c1C(c1ccccc1)C(C#N)=C(N)O2` (stereo unspecified) as the compound, how does the B-score read?
**A.** inactive

**Q.** `COc1ccc(C(=O)Nc2c(N)nc(SCC(=O)Nc3ccc(C(C)=O)cc3)[nH]c2=O)cc1` was tested. Which B-score did it give?
**A.** inactive

**Q.** How did the B-score turn out when `CCOc1ccc(C(=O)Nc2ccncc2)cc1` was run?
**A.** inactive

**Q.** Which B-score does the source give for `CC(C)(C)n1nc2c(c1NC(=O)c1ccc(S(=O)(=O)N3CCCC3)cc1)CS(=O)C2` (stereo unspecified) here?
**A.** -5.73 (active)
